The record followed here is PubChem BioAssay (NCI).

SMILES strings stand for the structures. About 79,000 compounds went through this panel and 15% of them were active in at least one assay; those are over-represented in the sample as a whole. A number with no mark means an inactive call. The source made the active and inactive calls. Cut-off read from the data, not from the text of the source: active = growth inhibition above about 70%; inactive = the rest.

The nature of assay [1]: NCI Yeast Anticancer Drug Screen. Data for the rad50 strain (AID 155).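 Note: 0% = growth of vehicle-only cultures of the same strain.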 Conditions: S. cerevisiae rad50 strain growth inhibition; at 50.0 µM; stronger effect = higher value. In short, it runs like this: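 DNA repair mutant yeast, compound exposure, growth read-out; inhibition is taken relative to vehicle.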
A short description of assay [2]: NCI Yeast Anticancer Drug Screen. Data for the mec2-1 strain (AID 157). Conditions: S. cerevisiae mec2-1 strain, at 50.0 µM, stronger effect = higher value. The procedure, abridged: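 Readout is yeast growth inhibition, normalised to vehicle-treated controls, in the mec2-1 strain exposed to compound.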
The nature of assay [3]: NCI Yeast Anticancer Drug Screen. Data for the sgs1 mgt1 strain (AID 161).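 Note: 0% = growth of cultures given vehicle only.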 Conditions: S. cerevisiae sgs1 mgt1 strain, at 50.0 µM, stronger effect = higher value. The procedure, abridged: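 Yeast cells carrying a defined DNA-repair defect were exposed to test compounds. Growth inhibition was measured relative to vehicle-treated controls.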
Assay [4] is described as follows: NCI Yeast Anticancer Drug Screen. Data for the cln2 rad14 strain (AID 165).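 Note: 0% = growth equal to vehicle treated cultures.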 Conditions: S. cerevisiae cln2 rad14 strain, at 50.0 µM, stronger effect = higher value. The procedure, abridged:
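Relative to vehicle controls, growth inhibition of compound-treated cln2 rad14 yeast was recorded.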

A short description of assay [5]: NCI Yeast Anticancer Drug Screen. Data for the bub3 strain (AID 167). Conditions: S. cerevisiae bub3 mutant strain, at 50.0 µM, stronger effect = higher value. The procedure, abridged: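 In this screen, a yeast mutant lacking normal mitotic checkpoint function is challenged with compound. Relative growth versus vehicle gives the inhibition value.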
Assay [6] is described as follows: NCI Yeast Anticancer Drug Screen. Data for the mlh1 rad18 strain (AID 175). Conditions: S. cerevisiae mlh1 rad18 strain growth inhibition; at 50.0 µM; stronger effect = higher value. In short, it runs like this:
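Test agents were incubated with a yeast strain of defined genotype (DNA damage repair defect). Inhibition of growth was derived by comparison with vehicle-exposed cultures.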

Turning to `CCOC(=O)C(Cc1ccc(N(CCCl)CCCl)cc1)NC(=O)C(C)NC(C)=O` (stereo unspecified), the growth inhibition was 0.45% in assay [1]; -7.3% in assay [2]; -15.5% in assay [3]; 15.7% in assay [4]; -0.6% in assay [5]; 7% in assay [6].

Take `CN1CN(c2ccccc2)C2(CCN(Cc3csc4ccccc34)CC2)C1=O`: the growth inhibition in assay [1] was -50.9%; in assay [2] it was -31.5%; in assay [3], -47.5%; in assay [4], -1.3%; in assay [5], -7.1%; in assay [6] it was -20.1%.

Regarding `C1CCNCC1.COc1ccccc1C(=O)[CH-]C(=O)C(F)(F)F.COc1ccccc1C(=O)[CH-]C(=O)C(F)(F)F.COc1ccccc1C(=O)[CH-]C(=O)C(F)(F)F.COc1ccccc1C(=O)[CH-]C(=O)C(F)(F)F.[Eu+3]`, the growth inhibition in assay [1] was 56.3%; in assay [2], 48.5%; in assay [3], 48.9%; in assay [4], 34.1%; in assay [5] it was 29.8%; in assay [6], 64.5%.

As to `O=[N+]([O-])c1ccc(O)c(C=NCCN=Cc2cc([N+](=O)[O-])ccc2O)c1.[Ni+2]`, the growth inhibition is -30.6% in assay [1]; 5.8% in assay [2]; -3.9% in assay [3]; -56.6% in assay [4]; -3.8% in assay [5]; -22.4% in assay [6].

As for `Cn1cnnc1N`, the growth inhibition in assay [1] was 5.4%; in assay [2], 5.7%; in assay [3] it was 6.3%; in assay [4], 4.4%; in assay [5], 13.2%; in assay [6], 4.35%.

For the molecule `Cc1ccc(C)c(C(C)NC2=NCCO2)c1` (stereo unspecified), the growth inhibition is -3.95% in assay [1]; -7.95% in assay [2]; -11.7% in assay [3]; 1.2% in assay [4]; -9.9% in assay [5]; 19% in assay [6].

On to `O=C1NC2(CCCC2)C(=O)N1CCCN(CCCl)CCCl`, for which the growth inhibition in assay [1] is 2.75%; in assay [2], 12.9%; in assay [3] it was 25.1%; in assay [4] it was -37.3%; in assay [5], 7.35%; in assay [6], 3.2%.

In the case of `CCC1CN1CCC(=O)Nc1ccccc1` (stereo unspecified), the growth inhibition in assay [1] was -2.8%; in assay [2], -13.1%; in assay [3] it was -14.2%; in assay [4] it was -35.2%; in assay [5] it was -17.6%; in assay [6], 6.3%.

As to `ClCc1ccc(Cl)c(Cl)c1`, the growth inhibition was 16.1% in assay [1]; 3.8% in assay [2]; -3.05% in assay [3]; 10.4% in assay [4]; 1.5% in assay [5]; -20.4% in assay [6].

On to `O=C(O)[C@H](O)[C@@H](O)C(=O)O.[Pb]`, for which the growth inhibition in assay [1] was 7.05%; in assay [2] it was -4.35%; in assay [3], -2.9%; in assay [4], -36.9%; in assay [5], 6.85%; in assay [6] it was -9.2%.

For the molecule `Cc1ccc2cc3c(ccc4ccccc43)c3c2c1CC3`, the growth inhibition in assay [1] is -9.05%; in assay [2] it was -23.9%; in assay [3], -2.75%; in assay [4] it was -3.4%; in assay [5], 13.3%; in assay [6], 1.85%.

Take `O=C(COc1ccc(Cl)c(Cl)c1)Nc1ccccc1S(=O)(=O)F`: the growth inhibition was 27.6% in assay [1]; -5.35% in assay [2]; -3.8% in assay [3]; 21.6% in assay [4]; 5.15% in assay [5]; 21.4% in assay [6].

For `O=S(=O)(O)C(Br)(Br)Br`, the growth inhibition is 29.4% in assay [1]; 5.3% in assay [2]; 23.6% in assay [3]; -26.9% in assay [4]; 7.25% in assay [5]; 28.2% in assay [6].

Regarding `ICc1nc2ccccc2[nH]1`, the growth inhibition was 15.6% in assay [1]; -3.6% in assay [2]; 3.65% in assay [3]; -1.75% in assay [4]; -14.5% in assay [5]; 6.1% in assay [6].

Consider `Oc1cc(Cl)ccc1Cl`, for which the growth inhibition in assay [1] is 98.2% (active); in assay [2] it was 99% (active); in assay [3] it was 98.6% (active); in assay [4] it was 96.5% (active); in assay [5], 99% (active); in assay [6] it was 98.8% (active).

As to `CC[C@@H](C)C(=O)O[C@H]1[C@H](O)[C@H]2[C@@H](CN3C[C@@H](C)CC[C@H]3[C@@]2(C)O)[C@@H]2C[C@]34O[C@@]5(O)[C@@H](OC(=O)[C@](C)(O)[C@@H](C)O)CC[C@@]3(C)[C@@H]5[C@@H](OC(C)=O)[C@@H](OC(C)=O)[C@H]4[C@@]21O`, the growth inhibition in assay [1] is 8.75%; in assay [2], 6.25%; in assay [3], -23.6%; in assay [4] it was 12.6%; in assay [5], 4.9%; in assay [6], 25.5%.

On to `CC(C)(C)NCC(COc1ccc([N+](=O)[O-])cc1)OP(c1ccccc1)c1ccccc1` (stereo unspecified), for which the growth inhibition is 15.7% in assay [1]; 6.25% in assay [2]; 2.25% in assay [3]; 23.6% in assay [4]; 14.8% in assay [5]; 21.3% in assay [6].

Turning to `CN(C)C(=S)Oc1cc(Cl)c(S(=O)(=O)F)cc1Cl`, the growth inhibition is 99.5% (active) in assay [1]; 98.8% (active) in assay [2]; 99.2% (active) in assay [3]; 95.8% (active) in assay [4]; 99.2% (active) in assay [5]; 99% (active) in assay [6].

As to `CC(=O)C(C)(C)C`, the growth inhibition in assay [1] is 0%; in assay [2], -1.45%; in assay [3], 5.15%; in assay [4] it was 3%; in assay [5] it was 3.5%; in assay [6], 24.1%.

For the molecule `Cc1cccc(OP(=O)(c2ccccc2)c2ccccc2)c1`, the growth inhibition in assay [1] is 15.7%; in assay [2] it was 0.35%; in assay [3] it was 22.6%; in assay [4], -40.6%; in assay [5], 3.55%; in assay [6] it was -15.9%.

As to `CCCCCCCCCCCCP(=O)(O)OCC(N)C(=O)O` (stereo unspecified), the growth inhibition was -0.9% in assay [1]; -21.6% in assay [2]; 1.5% in assay [3]; -7.1% in assay [4]; -12.8% in assay [5]; -17.9% in assay [6].
